# Active and inactive are the calls of the source. No rule for the calls is given here.
# Assay: inhibition of Brca1/Bard1 split-luciferase complementation, confirmation, counter-screen for Mdm2/MdmX interaction inhibitor project, luminescence, single concentration (AID 504668)
# Settings: Brca1/Bard1 bimolecular luciferase complementation counterscreen, at 8 µM, hits give high values
row,SMILES,inhibition
1,COc1cc([N+](=O)[O-])cc(/C=N/NC(=O)c2ccc(NC(=O)c3ccc(C)cc3)cc2)c1O,33.2% (active)
2,O=C(C[C@H]1C[C@H](C(=O)N2CCCCC2)[C@@]2(CCc3ccccc3)c3[nH]c4ccc(Cl)cc4c3CCN2C1=O)NCc1cccc(C(F)(F)F)c1,34% (active)
3,CC(C)[C@H](NC(=O)c1ccccc1Cl)C(=O)Nc1nc(-c2ccccn2)cs1,35.6% (active)
4,FC(F)(F)c1cnc(NNC(=S)Nc2ccc(Cl)cc2)c(Cl)c1,23.3% (active)
5,Cc1nnnn1/C(=C\c1ccccc1)C(=O)OCC(=O)Nc1cccc(S(=O)(=O)N(C)C)c1,34% (active)
6,O=C(Nc1nc(-c2ccccn2)cs1)c1cccc(S(=O)(=O)N2CCOCC2)c1,33.4% (active)
7,N=c1ccn2c(n1)OC1C(O)C(CO)OC12 (stereo not given),45.7% (active)
8,Cc1cc(Br)cc(/C=N/NC(=O)c2ccc3c(c2)OCO3)c1O,33% (active)
9,N#CC1=C(N)C(C#N)(C#N)C(c2cccnc2)C2CC(c3ccccc3)CC=C12 (stereo not given),23.1% (active)
10,COc1ccccc1C(NC(C)=O)c1cc(Cl)c2cccnc2c1O (stereo not given),31.2% (active)
11,CCCCC(=O)NC(c1ccco1)c1cc(Cl)c2cccnc2c1O (stereo not given),28.6% (active)
12,O=C1/C(=C/c2ccc(F)cc2)SC(=S)N1CCCC(=O)N1CCCCC1CCO (stereo not given),23.7% (active)
13,C=C1C(=O)C=C[C@]2(C)C[C@@H]3OC(=O)[C@](C)(O)[C@H]3C[C@@H]12,25.4% (active)
14,CC(C)(C)c1cc(C(=O)N/N=C/c2ccccc2O)n(-c2ccccc2)n1,28.9% (active)
15,CC(=O)N1CCN(c2ccc(NC(=O)c3ccc([N+](=O)[O-])o3)cc2Cl)CC1,26.6% (active)
16,Cc1ccccc1OCC(O)Cn1c(=N)n(Cc2ccccc2)c2ccccc21 (stereo not given),28.9% (active)
17,O=C(Nc1ccccc1)C1=C[C@@H](C2CCCCC2)C[C@@H](OCc2ccc(CO)cc2)O1,24.1% (active)
18,O=C(C#Cc1ccccc1)Nc1cccc(F)c1,30.5% (active)
19,Cc1ccc(Cc2c(C)c(C#N)c3[nH]c4ccccc4n3c2=O)cc1,35.8% (active)
20,CCOc1ccc2[nH]c3c(N4CCc5ccccc5C4)ncnc3c2c1,35.8% (active)

row,SMILES,inhibition
1,O=C(CCCN1C(=O)/C(=C/c2cccc(Br)c2)SC1=S)Nc1ccccn1,31% (active)
2,Oc1c(C(c2ccc(Cl)cc2)N2CCCC2)cc(Cl)c2cccnc12 (stereo not given),32.9% (active)
3,Cn1c(C(=O)NCc2ccccc2)cc2oc3ccccc3c21,32.1% (active)
4,C=C(C(=O)Oc1ccccc1C(C)(C)C)c1ccccc1,34% (active)
5,CC(C)(C)c1cc(NC(=O)CCl)n(-c2ccccc2)n1,24.1% (active)
6,Nc1nonc1-c1nc2ccccc2n1CC(=O)Nc1ccccc1,24.8% (active)
7,CC(=O)NC(=S)Nc1ccc(NC(=S)NC(=O)/C=C/c2ccco2)cc1,35% (active)
8,CCN(CC)S(=O)(=O)c1cc(OC)ccc1N=Nc1ccc(O)c2ncccc12,35.8% (active)
9,COc1ccccc1[C@@]1(C)ON(c2ccccc2C(F)(F)F)C1=O,31.6% (active)
10,O=C(Nc1c2ccccc2nc2ccccc12)C(Cl)(Cl)Cl,33.7% (active)
11,S=C(NNc1ccc2ccccc2c1)NC1CCCCC1,34.4% (active)
12,Cc1ccn2c(Nc3ccccc3C)c(-c3ccccn3)nc2c1,31.7% (active)
13,Cc1cc(C(=O)CSc2nnc3ccccn23)c(C)n1-c1ccccc1,29.6% (active)
14,CCOc1cc(NC(=O)c2ccco2)c(OCC)cc1NC(=O)COc1ccccc1C,33.4% (active)
15,CCSc1nsc(NC(=O)Nc2cccc(F)c2)n1,26.2% (active)
16,COc1ccc(OC)c2[nH]c(C(=O)N/N=C/c3ccccc3O)cc12,32.5% (active)
17,CCc1cc(C(=O)N2CCc3c([nH]c4ccccc34)C2c2ccc(OC)cc2F)no1 (stereo not given),34.5% (active)
18,Oc1c(Cl)cc(Cl)c(Cl)c1Cc1c(O)c(Cl)cc(Cl)c1Cl,26.8% (active)
19,C=CCn1c(O)c(N=NC(=S)Nc2cccc(C)c2)c2ccccc21,33.1% (active)
20,CCN(CC)C(=O)CN1C(=O)/C(=C/c2ccccc2)SC1=S,27.6% (active)

# Source: PubChem BioAssay
